Molecules are shown by their SMILES. The panel holds about 83,000 compounds, 20% with a hit somewhere; the sample as a whole holds those more often.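 A percent growth of 40 corresponds to 60% growth inhibition; 0 means no net growth; -100 means all cells died. Active threshold: below 10.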 A number with no mark means an inactive call. Active and inactive are the calls of the source.

For this test, the system named is MALME-3M melanoma. In words: NCI-60 one-dose screen, 48 h (100 = growth as untreated, 0 = no growth, -100 = all killed). Conditions: 10 µM unless noted.
`C=CC1=C[C@@H]2[C@@H]3O[C@]4(CC[C@H](O4)[C@@H](C)C[C@@H](O)C3=O)C[C@H](O)C3=NCC[C@@]32CC1`: the growth was -82.2% (active).
In the case of `Cc1cc(-c2nc3cc(F)ccc3[se]2)cc(F)c1N`, the growth was 84.9%.
Under `CN1CC(=O)N(O)C1(C)c1cccnc1` (configuration not stated) stands 102%.
On to `O=C(Nc1ccncc1F)c1cn(CC2CC2)c2ccccc12`, for which the growth is 119%.
In the case of `COc1cccc2c1c(C(=O)C(=O)Nc1cc(C)no1)cn2Cc1ccc(F)cc1` it was 69.3%; in that of `CC(C)OC(=O)[C@H](C)NP(=O)(Oc1ccccc1)C1CCCN(O)C1=O` (some centres not stated), 43.6%.
On to `CC[C@@H]1[C@@H](C)O[C@@](O)([C@@H](C)[C@H](O)[C@H](C)[C@H]2OC(=O)/C=C/C=C/[C@H](C)[C@@H]([C@@H](C)[C@@H](O)[C@H](C)[C@@]3(O)C[C@@H](O[C@H]4C[C@@H](O)[C@H](O)C(C)O4)[C@H](CC)[C@@H](C)O3)OC(=O)/C=C/C=C/[C@@H]2C)C[C@H]1O[C@@H]1C[C@@H](O)[C@H](O)C(C)O1` (some centres not stated), for which the growth was -97% (active).
Consider `CCOc1ccc(/C=C/[N+](=O)[O-])cc1`, for which the growth was 106%.
Consider `O=C1C2C(C(=O)[N]1[Hg][c]1ccccc1)C1(Cl)C(Cl)=C(Cl)C2(Cl)C1(Cl)Cl` (configuration not stated), for which the growth was -78.4% (active).
Under `COC(=O)[C@@H](C)C[C@H](Cc1ccc2ccccc2c1)NC(=O)c1csc([C@@H](C[C@H](C(C)C)N(C)C(=O)[C@@H](NC(=O)[C@H]2CCCCN2C)C(C)C)OC(C)=O)n1` stands 63.1%; under `Cc1cc(N(CCCl)CCCl)ccc1C=Nc1ccccc1-c1ccccc1`, 77.1%; under `CCn1cnc2c(Nc3cccc(Cl)c3)nc(N[C@@H]3CCCC[C@@H]3N)nc21`, 15%.
Under `CC12CCC3C(CCC4=CC(=O)CCC43CF)C1CCC2=O` (configuration not stated) stands 94.2%; under `C=CC12CCN(CC1)C(C(O)c1ccnc3ccc(OC)cc13)C2` (configuration not stated), 26.2%; under `COc1cc([C@@H]2c3cc4c(cc3[C@H](OC(C)=O)[C@H]3COC(=O)[C@H]23)OCO4)cc(OC)c1OC`, 68.9%.
Under `CC(=O)[O][Hg][O]C(C)=O` stands 54.3%; under `O=C(CCCCCCC(=O)Nc1ccc(N(CCCl)CCCl)cc1)NO`, 19.2%; under `CC[C@H](C)[C@H](NC(=O)[C@H]1CCCCN1C)C(=O)N(C)[C@H](C[C@@H](OC(C)=O)c1nc(C(=O)NC23CC(C(=O)OC)(C2)C3)cs1)C(C)C`, 67.3%.
As for `COc1ccc(/C(C)=C(\c2ccc(OCCN3CCOCC3)cc2)c2ccc(OC(=O)Cc3ccccc3)cc2)cc1`, the growth was 104%.
On to `NC(=O)C(Br)c1ccccc1` (configuration not stated), for which the growth was 74.9%.
In the case of `O=C([O][Hg][CH2]C1OCCOC1[CH2][Hg][O]C(=O)c1ccccc1)c1ccccc1` (configuration not stated) it was -98.3% (active).
In the case of `CN(C)CCCOc1ccc2c(c1)c(C(=O)C(=O)NCCO)cn2Cc1ccccc1` it was 97.1%; in that of `C1CCC([PH+](C2CCCCC2)C2CCCCC2[PH+](C2CCCCC2)C2CCCCC2)CC1.O=C(C1[CH-]CCCC1)C1CCCC[N-]1.[Au]` (configuration not stated), -66.3% (active); in that of `C[Se]C(=O)c1ccccc1OC(C)=O`, 68.7%.
Under `CC(C)COC(C[N+](=O)[O-])C(Cl)(Cl)Cl` (configuration not stated) stands 123%.
`Oc1c(O)c(Cl)c(Cl)c(Cl)c1Cl`: the growth was 64.7%.
Under `NC(N)=N/N=C\c1c[nH]c2ccc(Br)cc12` stands 76.8%; under `Brc1ccc2c(c1)c(-c1nc(-c3c[nH]c4ncccc34)cs1)cn2CCN1CCCCC1`, 100%.
Under `COc1ccc2c(c1)c(C1(O)CC(CSC#N)OC1=O)cn2C(=O)c1ccc(Cl)cc1` (configuration not stated) stands 81.9%; under `COC(=O)[C@@H](C)C[C@H](Cc1ccccc1)NC(=O)c1nc([C@@H](C[C@H](C(C)C)N(C)C(=O)[C@@H](NC(=O)[C@H]2CCCCN2C)C(C)C)OC(C)=O)sc1C`, 54%; under `COc1ccc(-n2c(C)nc3cc(OC)c(OC)cc3c2=O)cc1OC`, 62.3%.
For the compound `CC[S][Hg][Cl]`, the growth is 118%.
On to `COc1ccc(C2=CC(c3ccc(OC)c(OC)c3)c3c(c4ccccc4oc3=O)O2)cc1OC` (configuration not stated), for which the growth is 75.3%.
`COc1ccc(/C=C\c2cc(OC)c(OC)c(OC)c2)cc1OCC(=O)Nc1nc2ccc(OC(F)(F)F)cc2s1`: the growth was 26.4%.
Under `CCCCCCCCCCCCCCCCCC1OC[C@H](COC(=O)O[C@@H](C(=O)O[C@H]2C[C@@]3(O)[C@@H](OC(=O)c4ccccc4)[C@@H]4[C@]5(OC(C)=O)CO[C@@H]5C[C@H](O)[C@@]4(C)C(=O)[C@H](OC(C)=O)C(=C2C)C3(C)C)[C@@H](NC(=O)c2ccccc2)c2ccccc2)O1` (some centres not stated) stands 58.9%; under `O=C(Nc1ccc(O)cc1)C(Cl)(Cl)Cl`, 96.8%; under `CCOC(=O)[C@@H](C)C[C@H](Cc1ccccc1)NC(=O)c1nc([C@@H](C[C@H](C(C)C)N(C)C(=O)[C@@H](NC(=O)[C@H]2CCCCN2C)C(C)C)OC(C)=O)sc1CCOCc1ccccc1`, -77.4% (active).

For the origin of these results see PubChem BioAssay (NCI).
